# Compounds without any hit were thinned out: in the full panel of roughly 79,000, 15% have a hit. Values without a mark were called inactive. Activity calls are given as the source filed them. Rule as the data show it: active = growth inhibition above about 70%; inactive = the rest.
# What was measured:
# [1] = NCI Yeast Anticancer Drug Screen. Data for the wt1 strain (AID 149);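 also: 0% = growth of vehicle-treated wt1 cultures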; conditions: S. cerevisiae wt1 strain (SPY 50644) growth inhibition, stronger effect = higher value
# In short: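 wt1 yeast, compound-treated; % growth inhibition vs vehicle control.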
# [2] = NCI Yeast Anticancer Drug Screen. Data for the rad50EPP+ strain (AID 151);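 also: 0% = growth of vehicle-treated control cultures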; conditions: S. cerevisiae rad50 mutant strain, stronger effect = higher value
# In short: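 rad50EPP+ yeast treated with test compounds. Readout: growth vs vehicle control.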
# [3] = NCI Yeast Anticancer Drug Screen. Data for the rad50 strain (AID 155);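 also: 0% = growth of vehicle-only cultures of the same strain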; conditions: S. cerevisiae rad50 strain growth inhibition, stronger effect = higher value
# In short: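 Genetically altered yeast (DNA repair pathway); compound treatment; growth inhibition vs vehicle ctrl.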
# [4] = NCI Yeast Anticancer Drug Screen. Data for the mec2-1 strain (AID 157); conditions: S. cerevisiae mec2-1 strain, stronger effect = higher value
# In short: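 Growth inhibition is read against vehicle-treated controls after compound exposure of the mec2-1 yeast strain, which is defective in DNA damage repair or cell cycle control.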
# [5] = NCI Yeast Anticancer Drug Screen. Data for the rad14 strain (AID 159);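 also: 0% = growth of vehicle-treated control cultures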; conditions: S. cerevisiae rad14 strain growth inhibition, stronger effect = higher value
# In short: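 Test compounds were applied to a repair-deficient yeast strain. Its growth was then compared with that of cultures given vehicle alone, and inhibition was expressed relative to those controls.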
# [6] = NCI Yeast Anticancer Drug Screen. Data for the sgs1 mgt1 strain (AID 161);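 also: 0% = growth of cultures given vehicle only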; conditions: S. cerevisiae sgs1 mgt1 strain, stronger effect = higher value
# In short: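 Percent growth inhibition was derived by comparing compound-exposed mutant yeast with vehicle-exposed cultures. The strain carries alterations in DNA damage repair.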
# [7] = NCI Yeast Anticancer Drug Screen. Data for the CLN2oe strain (AID 163);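 also: 0% = growth of vehicle-only control cultures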; conditions: S. cerevisiae CLN2oe strain, stronger effect = higher value
# In short: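 Compound-treated yeast; growth vs vehicle ctrl = % inhibition. Genetically altered strain (cell-cycle control).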
# [8] = NCI Yeast Anticancer Drug Screen. Data for the cln2 rad14 strain (AID 165);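 also: 0% = growth equal to vehicle treated cultures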; conditions: S. cerevisiae cln2 rad14 strain, stronger effect = higher value
# In short: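 Growth inhibition, relative to vehicle-treated controls, is the read-out. The test organism is a yeast strain with defined genetic alterations, cln2 rad14.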
# [9] = NCI Yeast Anticancer Drug Screen. Data for the bub3 strain (AID 167); conditions: S. cerevisiae bub3 mutant strain, stronger effect = higher value
# In short: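 Yeast carrying a defined mutation is treated with each compound, and growth is compared with that of vehicle-exposed cells to give inhibition.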
# [10] = NCI Yeast Anticancer Drug Screen. Data for the wt2 strain (AID 169);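 also: 0% = growth of vehicle-treated yeast cultures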; conditions: S. cerevisiae wt2 strain growth inhibition, stronger effect = higher value
# In short: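 Compound exposure of yeast; growth compared with vehicle controls; inhibition reported.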
# [11] = NCI Yeast Anticancer Drug Screen. Data for the mlh1 strain (AID 171);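 also: 0% = growth of vehicle-treated control cultures of the same strain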; conditions: S. cerevisiae mlh1 strain growth inhibition, stronger effect = higher value
# In short: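 Compounds are applied to a genetically altered yeast strain, and its growth is compared with that of vehicle-treated cultures to give percent inhibition.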
# [12] = NCI Yeast Anticancer Drug Screen. Data for the sgs1 strain (AID 173);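 also: 0% = growth of vehicle-only control cultures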; conditions: S. cerevisiae sgs1 mutant, stronger effect = higher value
# In short: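 Compounds applied to genetically altered yeast; growth compared with vehicle-treated cultures to give % inhibition.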
# [13] = NCI Yeast Anticancer Drug Screen. Data for the mlh1 rad18 strain (AID 175); conditions: S. cerevisiae mlh1 rad18 strain growth inhibition, stronger effect = higher value
# In short: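 Cells of a genetically altered yeast strain, deficient in DNA damage repair, were treated with compound. Their growth was then compared with that of vehicle-treated cultures to give inhibition.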
# [14] = NCI Yeast Anticancer Drug Screen. Data for the rad18 strain (AID 177); conditions: S. cerevisiae rad18 mutant growth inhibition, stronger effect = higher value
# In short: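 Compounds are applied to a repair-deficient yeast strain, and growth is compared with that of vehicle-treated cultures to give percent inhibition.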
# [15] = at 5.0 µM (retest, dose inferred, filed as 0.5)
# [16] = at 50.0 µM (retest, dose inferred, filed as 5.0)
structure (smiles),measurement,setting,value
CN(C)c1ccc(/C=C/c2ccnc3ccc4ccccc4c23)cc1,growth inhibition,[1]; at 1.2 µM,-6%
same,growth inhibition,[1]; at 3.7 µM,-9%
same,growth inhibition,[1]; at 11.0 µM,-6%
same,growth inhibition,[1]; at 33.0 µM,34%
same,growth inhibition,[1]; at 100.0 µM,48%
same,growth inhibition,[2]; at 1.2 µM,2%
same,growth inhibition,[2]; at 3.7 µM,8%
same,growth inhibition,[2]; at 11.0 µM,15%
same,growth inhibition,[2]; at 33.0 µM,4%
same,growth inhibition,[2]; at 100.0 µM,-14%
same,growth inhibition,[3]; at 1.2 µM,-7%
same,growth inhibition,[3]; at 3.7 µM,3%
same,growth inhibition,[3]; [15],9%
same,growth inhibition,[3]; at 11.0 µM,30%
same,growth inhibition,[3]; at 33.0 µM,67%
same,growth inhibition,[3]; [16],-7%
same,growth inhibition,[3]; at 50.0 µM,69%
same,growth inhibition,[3]; at 100.0 µM,70% (active)
same,growth inhibition,[4]; at 1.2 µM,-7%
same,growth inhibition,[4]; at 3.7 µM,-7%
same,growth inhibition,[4]; [15],-7%
same,growth inhibition,[4]; at 11.0 µM,4%
same,growth inhibition,[4]; at 33.0 µM,82% (active)
same,growth inhibition,[4]; [16],-18%
same,growth inhibition,[4]; at 50.0 µM,27.3%
same,growth inhibition,[4]; at 100.0 µM,82% (active)
same,growth inhibition,[5]; at 1.2 µM,-5%
same,growth inhibition,[5]; at 3.7 µM,-4%
same,growth inhibition,[5]; at 11.0 µM,28%
same,growth inhibition,[5]; at 33.0 µM,83% (active)
same,growth inhibition,[5]; at 100.0 µM,80% (active)
same,growth inhibition,[6]; [15],-2%
same,growth inhibition,[6]; [16],76% (active)
same,growth inhibition,[6]; at 50.0 µM,91.4% (active)
same,growth inhibition,[7]; at 1.2 µM,-11%
same,growth inhibition,[7]; at 3.7 µM,-16%
same,growth inhibition,[7]; at 11.0 µM,-15%
same,growth inhibition,[7]; at 33.0 µM,2%
same,growth inhibition,[7]; at 100.0 µM,55%
same,growth inhibition,[8]; [15],-14%
same,growth inhibition,[8]; [16],22%
same,growth inhibition,[8]; at 50.0 µM,6.65%
same,growth inhibition,[9]; at 1.2 µM,-6%
same,growth inhibition,[9]; at 3.7 µM,-8%
same,growth inhibition,[9]; [15],-4%
same,growth inhibition,[9]; at 11.0 µM,6%
same,growth inhibition,[9]; at 33.0 µM,83% (active)
same,growth inhibition,[9]; [16],3%
same,growth inhibition,[9]; at 50.0 µM,70% (active)
same,growth inhibition,[9]; at 100.0 µM,79% (active)
same,growth inhibition,[10]; at 1.2 µM,-6%
same,growth inhibition,[10]; at 3.7 µM,-5%
same,growth inhibition,[10]; at 11.0 µM,50%
same,growth inhibition,[10]; at 33.0 µM,61%
same,growth inhibition,[10]; at 100.0 µM,51%
same,growth inhibition,[11]; at 1.2 µM,-8%
same,growth inhibition,[11]; at 3.7 µM,0%
same,growth inhibition,[11]; at 11.0 µM,45%
same,growth inhibition,[11]; at 33.0 µM,67%
same,growth inhibition,[11]; at 100.0 µM,68%
same,growth inhibition,[12]; at 1.2 µM,-3%
same,growth inhibition,[12]; at 3.7 µM,11%
same,growth inhibition,[12]; at 11.0 µM,67%
same,growth inhibition,[12]; at 33.0 µM,77% (active)
same,growth inhibition,[12]; at 100.0 µM,68%
same,growth inhibition,[13]; [15],-3%
same,growth inhibition,[13]; [16],37%
same,growth inhibition,[13]; at 50.0 µM,72% (active)
same,growth inhibition,[14]; at 1.2 µM,2%
same,growth inhibition,[14]; at 3.7 µM,20%
same,growth inhibition,[14]; at 11.0 µM,75% (active)
same,growth inhibition,[14]; at 33.0 µM,84% (active)
same,growth inhibition,[14]; at 100.0 µM,75% (active)
